Over roughly 18,000 sequences, “TetR repression strength (sort-seq, GFP reporter)” has its median near 0.23; the highest 2% begin near 0.68. The full list was thinned out, with the highest values kept by preference.

Sequence of TetR (class B, Tn10) (P04483 whole entry): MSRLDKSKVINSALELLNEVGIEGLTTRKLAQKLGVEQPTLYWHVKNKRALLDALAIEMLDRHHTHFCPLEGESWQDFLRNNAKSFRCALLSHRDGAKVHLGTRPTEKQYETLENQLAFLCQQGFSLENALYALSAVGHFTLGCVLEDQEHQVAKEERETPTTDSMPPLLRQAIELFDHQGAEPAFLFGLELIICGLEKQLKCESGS

The assay addresses TetR (class B, Tn10) (UniProt P04483). Kind of assay: TetR repression strength (sort-seq, GFP reporter) (relative to tetO2 = 1); higher = stronger repression. Particulars: E. coli. In short, it runs like this: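 Three independent transformations of E. coli SIG10-MAX were made with a low-copy plasmid library randomizing eight operator positions between a constitutive promoter and sfGFP, with constitutive TetR. Following 5 h at 37 °C in LB plus 50 µg/mL chloramphenicol, 10^6 cells went through FACS into 13 fluorescence bins, and each bin was sequenced by Illumina. Repression strength was defined as the top bin index plus one minus the read-weighted mean bin, divided by the unaltered operator's value. Averages included only members reaching ≥30 reads in all replicates with a CV ≤0.5.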
In the case of TCCCAATCAGTGAGAGAGA, the TetR repression strength was 0.538.
To TCCCGGTCAGTGCAGGAGA belongs 0.531; to TCCCAAAGAGTGGGCGAGA, 0.0498; to TCCCTAACAGTGAAAGAGA, 0.575.
In the case of TCCCGTGGAGTGCACGAGA, the TetR repression strength is 0.315.
TCCCTTAAAGTGCGCGAGA registered a TetR repression strength of 0.292.
For the sequence TCCCGATGAGTTAGAGAGA, the TetR repression strength came to 0.749.
TCCCCAGTAGTTTGCGAGA returned a TetR repression strength of 0.202.
TCCCTGGGAGTTAGAGAGA had a TetR repression strength of 0.832.
In turn, TCCCATGGAGTTGGTGAGA displayed a TetR repression strength of 0.227.
For TCCCTTTTAGTGTGGGAGA, the TetR repression strength was 0.317.
TCCCTAGTAGTACGAGAGA displayed a TetR repression strength of 1.22.
TCCCACAAAGTGGCGGAGA: the TetR repression strength came to 0.306.
On to TCCCTCTCAGTGCTTGAGA, for which the TetR repression strength was 0.661.
In the case of TCCCTAGTAGTGGCTGAGA, the TetR repression strength was determined as 0.905.
With TCCCATAGAGTGCGTGAGA the figure was 0.18; with TCCCTAGTAGTGTGGGAGA, 0.216; with TCCCTATCAGTAGGCGAGA, 0.414.
With TCCCTTTGAGTATGGGAGA the figure was 0.0551; with TCCCGAGAAGTCCGAGAGA, 0.474; with TCCCTAGTAGTACTGGAGA, 0.176.
With TCCCCTAGAGTGCAAGAGA the figure was 0.552.
TCCCGTGGAGTCGTGGAGA displayed a TetR repression strength of 0.209.
To TCCCGGTGAGTTGTCGAGA belongs 0.355.
For the sequence TCCCTTCAAGTGTAAGAGA, the TetR repression strength was determined as 0.158.
TCCCGTCCAGTGCTGGAGA yielded a TetR repression strength of 0.212.
TCCCGGGAAGTATTCGAGA came in with a TetR repression strength of 0.391.
As to TCCCAAAAAGTGGTGGAGA, the TetR repression strength was 0.203.
With TCCCGTGCAGTGCTTGAGA the figure was 0.207.
For TCCCGGGGAGTTCGGGAGA, the TetR repression strength is 0.307.
With TCCCAGGGAGTTTTAGAGA the figure was 0.305.
Sequence TCCCACGGAGTGTGGGAGA displayed a TetR repression strength of 0.15.
Regarding TCCCCATTAGTATTCGAGA, the TetR repression strength stood at 0.24.
Turning to TCCCTATCAGTGATAGAGA, the TetR repression strength is 1.
TCCCGATAAGTTGCGGAGA yielded a TetR repression strength of 0.185.
Sequence TCCCGGACAGTTTGGGAGA registered a TetR repression strength of 0.473.
With TCCCCTCCAGTGAAGGAGA, the TetR repression strength turned out to be 0.572.
To TCCCGCTGAGTGATAGAGA belongs 0.483; to TCCCGTCAAGTTCATGAGA, 0.15.
The sequence TCCCTAGTAGTGCAAGAGA came in with a TetR repression strength of 0.538.
For the sequence TCCCATGTAGTATGCGAGA, the TetR repression strength came to 0.327.
To TCCCGAGGAGTTGGCGAGA belongs 0.14; to TCCCTCGCAGTGAGCGAGA, 0.22; to TCCCTTGGAGTGATAGAGA, 0.384.
TCCCCAGGAGTGTCTGAGA: the TetR repression strength was 0.273.
TCCCGAGGAGTACGAGAGA displayed a TetR repression strength of 0.222.
To TCCCCACAAGTATCAGAGA belongs 0.752.
TCCCCTAGAGTCCTGGAGA displayed a TetR repression strength of 0.952.
With TCCCGCGCAGTCAGTGAGA the figure was 0.415; with TCCCGGTGAGTGAAAGAGA, 0.347.
To TCCCCTAGAGTCTGAGAGA belongs 0.122; to TCCCTGTAAGTTGATGAGA, 0.236; to TCCCCAGAAGTGCGTGAGA, 0.0661.
To TCCCGGTCAGTCTTTGAGA belongs 0.165.
Turning to TCCCGGGGAGTGGGCGAGA, the TetR repression strength came to 0.225.
TCCCCAGCAGTTTCCGAGA had a TetR repression strength of 0.275.
As for TCCCTATCAGTGCTGGAGA, the TetR repression strength stood at 0.86.
Consider TCCCACCGAGTGATAGAGA, for which the TetR repression strength was determined as 1.21.
With TCCCAACTAGTAAATGAGA the figure was 0.567.
Consider TCCCGGTAAGTAACGGAGA, for which the TetR repression strength came to 0.201.
TCCCTTTCAGTAGCGGAGA gave a TetR repression strength of 0.798.
In the case of TCCCAAGAAGTGAAAGAGA, the TetR repression strength was 0.2.
In turn, TCCCGGTGAGTGACCGAGA had a TetR repression strength of 0.207.
TCCCTTGGAGTTAGGGAGA came in with a TetR repression strength of 0.2.
With TCCCTTCCAGTTCTGGAGA, the TetR repression strength was determined as 1.04.
Regarding TCCCAAAAAGTTCCGGAGA, the TetR repression strength was determined as 0.0327.
With TCCCGTCAAGTAATAGAGA the figure was 0.331; with TCCCTGTCAGTCGGGGAGA, 0.154; with TCCCCGCAAGTCTAGGAGA, 0.739.
To TCCCGATTAGTAGGGGAGA belongs 0.844; to TCCCCATCAGTAACGGAGA, 0.304; to TCCCGCTTAGTGAGGGAGA, 0.419.
Regarding TCCCCACTAGTGGCGGAGA, the TetR repression strength worked out at 0.514.
To TCCCTAAGAGTGGGCGAGA belongs 0.157; to TCCCATCTAGTGTGGGAGA, 1.06.
With TCCCGGGAAGTTGATGAGA, the TetR repression strength turned out to be 0.0797.
TCCCGAGCAGTGCAGGAGA returned a TetR repression strength of 0.226.
The sequence TCCCCTATAGTACAGGAGA came in with a TetR repression strength of 0.792.
To TCCCTTAAAGTCTACGAGA belongs 0.771; to TCCCGGGGAGTTAATGAGA, 0.944.
TCCCGCGGAGTGTAAGAGA yielded a TetR repression strength of 0.256.
Turning to TCCCAGCGAGTGCAAGAGA, the TetR repression strength was determined as 0.364.
For TCCCACACAGTATGTGAGA, the TetR repression strength is 0.13.
On to TCCCAGTGAGTTGCCGAGA, for which the TetR repression strength amounted to 0.212.
With TCCCTCCCAGTCTAGGAGA the figure was 0.263; with TCCCCATTAGTGGAGGAGA, 0.275.
TCCCCTAGAGTGGGGGAGA: the TetR repression strength worked out at 0.195.
With TCCCCATGAGTTAGCGAGA the figure was 0.188; with TCCCGCTCAGTTATAGAGA, 0.764.
The sequence TCCCGGGGAGTAGCTGAGA gave a TetR repression strength of 0.709.
With TCCCTCCGAGTCATCGAGA the figure was 0.264; with TCCCTGTTAGTTTGTGAGA, 0.4.
In turn, TCCCAAGTAGTCAATGAGA registered a TetR repression strength of 0.663.
Sequence TCCCTTTCAGTGATGGAGA displayed a TetR repression strength of 0.574.
For the sequence TCCCTGTCAGTGAGCGAGA, the TetR repression strength was 0.341.
TCCCGGGGAGTGTCCGAGA: the TetR repression strength turned out to be 0.125.
As for TCCCGTTCAGTGAGAGAGA, the TetR repression strength amounted to 0.516.
TCCCGTTGAGTGTTTGAGA registered a TetR repression strength of 0.13.
TCCCACTTAGTGCGAGAGA yielded a TetR repression strength of 0.0746.
With TCCCTGCCAGTATAGGAGA the figure was 0.308; with TCCCACAGAGTAATGGAGA, 0.108.
With TCCCGACCAGTGCAGGAGA the figure was 0.805.
Take TCCCTCGTAGTGGATGAGA: the TetR repression strength stood at 0.206.
Turning to TCCCTATCAGTAACTGAGA, the TetR repression strength was found to be 0.474.

Source of the values: a collection of fitness landscapes (doi:10.1038/s41467-024-54723-y).
